Screening data: PubChem, several laboratories
Cav3 T inh: inhibitors of human Cav3.2 T-type calcium channel. O95180. Cav3.2-expressing cells, Fluo-4 calcium fluorescence FDSS; active compounds read low. B-score at 10 µM. 4% of 100,000 active. AID 449739;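 active = single-dose well whose peak fluorescence ratio is a statistical outlier from its plate by either plate-standardised score or position-corrected B-score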
CYP2C19 activ: cytochrome P450 2C19 (human) activation; recombinant CYP2C19, luciferin-H EGE luminescence; active compounds read high; 0 = fully inhibited enzyme, 1 = untreated enzyme; activation factor at 5 µM; P33261; 96,000 tested, under 10 active; AID 1025;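 active = activation factor of at least 2 at 5 µM in the primary screen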;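 note: 0 = wells with 2.5 mM tranylcypromine and 1 = vehicle-only wells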
Target sequence (P33261 whole entry, looked up): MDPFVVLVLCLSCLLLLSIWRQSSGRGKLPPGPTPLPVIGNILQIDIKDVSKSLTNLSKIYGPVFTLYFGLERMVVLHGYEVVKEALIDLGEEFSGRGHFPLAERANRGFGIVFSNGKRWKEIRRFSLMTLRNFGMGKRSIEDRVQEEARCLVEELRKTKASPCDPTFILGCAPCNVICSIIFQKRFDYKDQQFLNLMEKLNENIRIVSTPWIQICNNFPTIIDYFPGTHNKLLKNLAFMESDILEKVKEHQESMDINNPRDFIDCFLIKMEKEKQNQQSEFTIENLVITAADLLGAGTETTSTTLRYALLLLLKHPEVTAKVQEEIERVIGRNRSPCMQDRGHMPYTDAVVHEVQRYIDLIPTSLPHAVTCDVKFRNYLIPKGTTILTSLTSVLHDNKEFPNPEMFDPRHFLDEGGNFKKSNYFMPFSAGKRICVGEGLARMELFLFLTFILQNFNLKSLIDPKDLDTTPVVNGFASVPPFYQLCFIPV
Pyk2 oligo antag: Pyk2 (human) oligomerization antagonism. Q293 cells, Pyk2 FERM NanoBiT luminescence; active compounds read low. z-score (the deposit names both 25 µM and 10 µM). 0.83% of 99,000 active;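 active = Z-score of -3 or lower, scaled per plate to the spread of control and sample wells; inactive = z-score above -3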;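 note: negative z-score means lost luminescence so less FERM oligomerization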
CYP2C19 inh: blocks human cytochrome P450 2C19; P33261; CYP2C19 Supersomes, luciferin-H EGE luminescence, 30 min; inhibition, % at 5 µM; 21% of 96,000 active;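 active = CYP2C19 inhibition above a set limit at 5 µM in the primary screen, cut at about 50% in these data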;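 note: plate controls were negative control wells for no effect and 2.5 mM tranylcypromine positive control for full effect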
CYP2C9 inhib: human CYP2C9 inhibition | 20% of 96,000 active | AID 777 | P11712 | CYP2C9 Supersomes, luciferin-H conversion, luminescence | inhibition, % at 5 µM;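 active = blocking of liver enzyme CYP2C9 beyond about 50% at 5 µM, limit read from the data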
CYP2C9 act: activators of human CYP2C9 | recombinant CYP2C9, luciferin-H conversion, luminescence; active compounds read high; factor 1 = untreated enzyme, 0 = blocked | AID 1024 | 1.4% of 96,000 active | P11712 | activation factor at 5 µM;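 active = activation factor of 2 or more for CYP2C9 at a 5 µM dose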;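 note: 0 = sulfaphenazole-blocked wells and 1 = vehicle-only wells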
Starred values were filed as active, the others as inactive; x = no result shown. Rows were chosen to be rich in hits. Some 27% of all compounds tested hit in one or more screens of this group.

SMILES | Cav3 T inh | CYP2C19 activ | Pyk2 oligo antag | CYP2C19 inh | CYP2C9 inhib | CYP2C9 act
COc1ccc(Cl)cc1NC(=O)C1CSC(c2ccncc2)=N1 (stereo unspecified) | -0.74 | x | x | x | x | x
CCN(CC)CCCN(Cc1cc2cc3c(cc2[nH]c1=O)OCCO3)C(=O)Nc1ccc(F)cc1 | 0.46 | 0.8 | -0.01 | 19 | 6 | 0.9
O=C(NCCc1ccccc1)c1cc2sccc2n1Cc1ccccc1 | -0.87 | 0.8 | -2.2 | 16 | 46 | 0.5
N#Cc1ccccc1Cn1cc(C#N)c2ccccc21 | -3.4 | x | -0.65 | x | x | x
C=CCn1c2ccccc2c2nnc(SC(CC)C(=O)Nc3sc4c(c3C#N)CCCC4)nc21 (stereo unspecified) | -2.8 | 0.5 | -1.7 | 53* | 73* | 0.3
Cc1cc(C)cc(OCc2nc3ncc(Br)cc3[nH]2)c1 | x | x | -0.01 | x | x | x
Cc1cc(Cl)ccc1OCCCC(N)=O | -0.01 | 0.6 | 2.1 | 40 | 12 | 0.9
CCOC(=O)C1CCCN(S(=O)(=O)c2cc(OCC(N)=O)c(C)cc2Cl)C1 (stereo unspecified) | 0.78 | 0.1 | -1.2 | 91* | -18 | 1.2
CCOc1ccc(CCNC(=O)COC(=O)c2cccnc2OCC)cc1OCC | -0.087 | 0.2 | -0.18 | 77* | 87* | 0.1
Cc1sc2ncnc(SCC(=O)NCC(C)C)c2c1C | 1.1 | 0.7 | 2.2 | 26 | 61* | 0.4
COc1ccccc1NC(=O)CSc1nnc(-c2ccc(NC(C)=O)cc2)n1C | 0.064 | 1 | -0.57 | -5 | 24 | 0.8
COc1ccc(CCNS(=O)(=O)c2ccc(S(=O)(=O)N3CCCC3)cc2)cc1OC | 0.13 | 0.6 | 0.29 | 36 | 57* | 0.4
N#CCSc1nc(-c2ccccc2)cs1 | 0.31 | 0.4 | 0.41 | 56* | -51 | 1.5
Cc1ccccc1N1C(=O)c2ccccc2NC1c1ccncc1 (stereo unspecified) | 0.13 | x | -1 | x | x | x
COc1cc(/C=N/N2CCN(C3c4ccccc4-c4ccccc43)CC2)ccc1O | 1.1 | 1 | -0.01 | 1 | 30 | 0.7
O=C(COc1ccccc1)Nc1ccccc1N1CCN(c2ccccc2)CC1 | -3.2 | 0.8 | -2.1 | 21 | 56* | 0.4
CCOc1ccccc1N1CCN(Cc2cccc(OC)c2OC)CC1 | -0.87 | 0.5 | -0.14 | 48 | -7 | 1.1
FC(F)(F)c1cnc(Oc2ccccc2-c2nnco2)c(Cl)c1 | -0.55 | 0 | -0.52 | 95* | 23 | 0.8
O=C(COc1ccc(Cl)cc1Cl)NC1CCSC1=O (stereo unspecified) | 1.6 | 0 | 0.15 | 96* | 60* | 0.4
COc1cccc(C(=O)c2sc(NC(C)C)nc2N)c1 | 1.5 | x | -1.8 | x | x | x
CCN(CC)CCCN1C(=O)c2oc3ccccc3c(=O)c2C1c1cc(OC)ccc1OC (stereo unspecified) | 0.12 | 1.1 | 0.38 | -13 | -8 | 1.1
C=CCn1c(SCC(=O)Nc2c(C)n(C)n(-c3ccccc3)c2=O)nc2scc(-c3ccccc3)c2c1=O | -0.6 | 0.5 | -1.1 | 46 | 83* | 0.2
CCOC(=O)c1cc2c(C)nn(-c3ccccc3)c2s1 | -0.52 | x | -0.69 | x | x | x
CCOc1ccc2nc(SCC(=O)NC(=O)NCc3ccco3)[nH]c2c1 | -3 | 1.1 | 0.74 | -6 | 10 | 0.9
N#CC1=C(N)N(c2ccccc2C#N)C2=C(C(=O)CCC2)C1c1ccsc1 (stereo unspecified) | 0.46 | 0.6 | 0.19 | 43 | 62* | 0.4
SMILES | Cav3 T inh | CYP2C19 activ | Pyk2 oligo antag | CYP2C19 inh | CYP2C9 inhib | CYP2C9 act
O=C1CC(N2CCN(c3ccc(C(=O)c4ccc(F)cc4)cc3)CC2)C(=O)N1 (stereo unspecified) | 0.16 | 1 | 0.25 | 3 | 7 | 0.9
O=C(c1cccs1)N1CCn2c1nc1ccccc12 | 0.12 | 1 | -0.41 | 4 | -12 | 1.1
O=C(CSCc1cccc(Br)c1)N1CCOCC1 | 0.66 | 0.3 | 0.44 | 71* | -8 | 1.1
COC(=O)c1[nH]c2c(c1C)C(=O)CC(c1ccc(C)cc1)C2 (stereo unspecified) | -0.48 | 1 | 0.21 | 1 | 31 | 0.7
COc1ccccc1CNC(=O)Nc1cccs1 | -0.42 | 0.1 | 0.64 | 88* | 41 | 0.6
COc1cc(C2N(c3ccc(Cl)cc3)C(=O)C3CCCN32)cc(OC)c1OC (stereo unspecified) | 1 | 0.9 | x | 8 | -12 | 1.1
Cc1cccc(CN(CC(=O)N/N=C/c2ccco2)S(=O)(=O)c2ccc(Cl)cc2)c1 | -3 | 0 | 0.36 | 100* | 93* | 0.1
CCN(CC)C(=O)COc1ccc(-c2ccccc2)cc1 | -1.4 | 0.6 | -1.4 | 40 | 17 | 0.8
CCCCn1c(SCC(=O)c2ccc3c(c2)OCCO3)nnc1-c1ccco1 | -1.1 | 0.5 | -0.55 | 48 | 56* | 0.4
CC(C)(C)n1nnnc1C(c1ccc(C#N)cc1)N1CCCC2(CCCCC2)C1 (stereo unspecified) | -3.1 | 1.1 | -0.31 | -6 | 21 | 0.8
Cc1cc(F)ccc1NCc1ccncc1 | -0.037 | 0.2 | 0.41 | 82* | 62* | 0.4
O=C(CSc1ncc(-c2ccccc2)n1CC1CCCO1)N1CCCCC1 (stereo unspecified) | -0.17 | 0.4 | -0.11 | 58* | 9 | 0.9
CC(C)(C)c1cc(CCC(=O)N2CCNCC2)c(C(C)(C)C)cc1O | -2 | 0.9 | 0.45 | 6 | 74* | 0.3
O=C(c1ccco1)N1CCN(C(=O)C(Sc2ccccc2)c2ccccc2)CC1 (stereo unspecified) | -0.2 | 0.2 | -0.27 | 78* | 83* | 0.2
CN(C)CCCN1c2ccc([N+](=O)[O-])cc2CCc2cc([N+](=O)[O-])ccc21 | 0.029 | x | x | x | x | x
CCn1cc(C(=O)OCC(=O)N(C)C2CCS(=O)(=O)C2)c(=O)c2ccc(C)nc21 (stereo unspecified) | 0.18 | 1.1 | -0.14 | -7 | -28 | 1.3
Oc1ccc(C(=S)N2CCCCC2)cc1Cl | 0.53 | 0.2 | 1.6 | 85* | -102 | 2*
CCCCOc1ccc(C(=O)Nn2cnnc2)cc1 | 0.45 | 0.1 | 0.9 | 93* | 93* | 0.1
CCOCC(=O)NCc1ccc2c(c1)OCO2 | -0.16 | 0.8 | 0.25 | 22 | 3 | 1
CSc1nc2ccc(NS(=O)(=O)c3ccc4c(c3)OCCO4)cc2s1 | -4.5* | 0 | -1.9 | 100* | 84* | 0.2
Cn1c(C(=O)O)c(CC(=O)Nc2ccc(F)cc2F)c2ccccc21 | -0.7 | 0.2 | -0.52 | 78* | 95* | 0
O=S(=O)(c1ccc(F)cc1)N1CCn2c(nc3ccccc32)C1 | 2.3 | 0.6 | x | 44 | 15 | 0.9
CCCCn1nc2cc(C(=O)N(CC)c3ccc(OC)cc3)ccc2c1OCC | -0.55 | 0.5 | x | 52* | 75* | 0.3
COC(=O)c1ccc(Sc2ccc(Cl)cc2)c(N)c1 | -1.4 | 0.6 | -0.76 | 39 | 48 | 0.5
Nc1nnc(COc2cccc(C(F)(F)F)c2)s1 | 0.76 | 0.4 | -0.3 | 64* | 0 | 1
COCCCn1c(Cc2ccccc2)nnc1SCC(=O)N1CCCCC1 | 0.47 | 0.9 | 1.1 | 14 | 38 | 0.6
CC(=O)C1=C(C)Nc2cc(C(F)(F)F)ccc2S1 | 0.95 | 0.4 | -0.23 | 60* | 36 | 0.6
O=C(Nc1c(F)c(F)c(F)c(F)c1F)NC1CCCCC1 | 0.85 | 0.7 | 1.2 | 34 | -3 | 1
